Our source for the growth values is PubChem BioAssay (NCI).

Among the test systems are HCT-15 colon; HT29 colon; SNB-75 CNS; SNB-19 CNS; U251 CNS; PC-3 prostate; SK-MEL-5 melanoma; UACC-62 melanoma; LOX IMVI melanoma; SK-MEL-28 melanoma; SK-MEL-2 melanoma; EKVX NSCLC; SN12C renal; UO-31 renal; TK-10 renal; ACHN renal; CAKI-1 renal; CCRF-CEM leukemia; MOLT-4 leukemia; A498 renal.
Experiment in all cases: NCI-60 one-dose screen, 48 h (100 = growth as untreated, 0 = no growth, -100 = all killed)
Common to all, as to conditions: 10 µM unless noted

Structures are written as SMILES. Compounds without any hit were thinned out: in the full panel of roughly 83,000, 20% have a hit.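 Note: values are percent growth. 100 is the growth of untreated cells, values between 100 and 0 indicate rising inhibition; between -100 and 0 indicates cell death.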 A number with no mark means an inactive call. Calls of active or inactive are those of the source. The calls were made as follows: active = growth percent below 10; inactive = the rest.

With `CC(C)C(C(=O)CCN(C)C)c1ccc(Cl)cc1` (stereo not drawn), the growth was 92.6% with HCT-15 colon; 106% with HT29 colon; 87.8% in the assay on SNB-75 CNS; 95.1% with SNB-19 CNS; 83.7% with U251 CNS; 86.9% with PC-3 prostate. In addition, the growth was 102% in the assay with SK-MEL-5 melanoma; 89.7% with UACC-62 melanoma; 98.5% in the assay on LOX IMVI melanoma; 107% with SK-MEL-28 melanoma; 98.4% in the assay with SK-MEL-2 melanoma; 103% in the assay with EKVX NSCLC. For the same compound, the growth in the assay with SN12C renal is 95.4%; in the assay with UO-31 renal it was 93.3%; with TK-10 renal it was 101%; in the assay on ACHN renal, 101%; in the assay on CAKI-1 renal, 102%; in the assay with CCRF-CEM leukemia, 90.6%. For the same compound, the growth with MOLT-4 leukemia was 76.5%.

Regarding `CCN1C(=S)N(CC)C2Nn3c(s/c(=C4\C(=O)N(C)c5ccccc54)c3=O)=NC21` (stereo not drawn), the growth is 35.5% in the assay on HCT-15 colon; 14.9% in the assay on HT29 colon; -1.67% (active) in the assay with SNB-75 CNS; 70.6% in the assay on SNB-19 CNS; 51.4% with U251 CNS; 38.6% in the assay on PC-3 prostate. In addition, the growth was 19.6% with SK-MEL-5 melanoma; 48.4% in the assay with UACC-62 melanoma; 49.2% in the assay on LOX IMVI melanoma; 59.6% in the assay with SK-MEL-28 melanoma; 70.4% with SK-MEL-2 melanoma; 54.6% in the assay with EKVX NSCLC. The growth was 51.3% in the assay with SN12C renal; 37.2% in the assay with UO-31 renal; 96.9% in the assay on TK-10 renal; 52.5% with ACHN renal; 30.8% with CAKI-1 renal; -8.5% (active) in the assay with A498 renal. In addition, in the assay on MOLT-4 leukemia, the growth is 61.8%.

On to `CC(=O)/C=C/c1cc2cc(Cl)ccc2[nH]c1=O`, for which the growth was 76% with HCT-15 colon; 76.8% in the assay on HT29 colon; 102% in the assay on SNB-75 CNS; 68.8% with SNB-19 CNS; 62.1% in the assay on U251 CNS; 77.5% in the assay with PC-3 prostate. Moreover, the growth was 96.5% in the assay with SK-MEL-5 melanoma; 80.8% in the assay with UACC-62 melanoma; 69.1% with LOX IMVI melanoma; 99.9% in the assay on SK-MEL-28 melanoma; 87.9% with SK-MEL-2 melanoma; 89.3% in the assay with EKVX NSCLC. Besides, the growth in the assay on SN12C renal was 77%; with UO-31 renal, 77.5%; in the assay with TK-10 renal, 95.5%; with ACHN renal, 92%; in the assay on CAKI-1 renal, 87%; in the assay with CCRF-CEM leukemia it was 69%. Besides, the growth in the assay with MOLT-4 leukemia was 87.1%.

Consider `CCOP(=O)(CCN1CCN(CCCCCOc2cc3c(cc2OC)C(=O)N2CCC[C@H]2C=N3)CC1)OCC`, for which the growth in the assay on HCT-15 colon was 104%; with HT29 colon, 80.4%; in the assay on SNB-75 CNS, 65.5%; in the assay on SNB-19 CNS, 91.5%; with U251 CNS, 30.1%; in the assay with PC-3 prostate, 76.2%. The growth is 83.9% in the assay on SK-MEL-5 melanoma; 94.6% with UACC-62 melanoma; 22% with LOX IMVI melanoma; 120% in the assay on SK-MEL-28 melanoma; 33.6% in the assay on SK-MEL-2 melanoma; 98.2% with EKVX NSCLC. In addition, the growth with SN12C renal was 79%; in the assay with UO-31 renal, 28.3%; with TK-10 renal it was 148%; with ACHN renal, 99.9%; with CAKI-1 renal it was 57.3%; in the assay on A498 renal, 89.2%. In addition, the growth in the assay with MOLT-4 leukemia is 19.9%.

With `CCN1C(=O)N(CC)C2Nn3c(s/c(=C4\C(=O)N(C5CCCC5)c5ccccc54)c3=O)=NC21` (stereo not drawn), the growth in the assay with HCT-15 colon is 51.2%; in the assay with HT29 colon it was 21.3%; in the assay on SNB-75 CNS, 8.34% (active); in the assay with SNB-19 CNS, 79.2%; with U251 CNS it was 58.9%; in the assay on PC-3 prostate, 46.5%. Moreover, the growth is 34.8% in the assay with SK-MEL-5 melanoma; 61.9% with UACC-62 melanoma; 64.5% in the assay with LOX IMVI melanoma; 73.4% in the assay on SK-MEL-28 melanoma; 75.9% in the assay on SK-MEL-2 melanoma; 59.7% with EKVX NSCLC. Also, the growth is 70.6% with SN12C renal; 51.7% in the assay on UO-31 renal; 88.1% with TK-10 renal; 59.2% with ACHN renal; 32.6% with CAKI-1 renal; 30.8% with A498 renal. Besides, the growth in the assay on MOLT-4 leukemia was 84.4%.

In the case of `O=C1CCC/C=C\C[C@H]2C=CC(=O)/C2=C/C[C@H](C/C=C\CC(F)(F)F)O1`, the growth in the assay on HCT-15 colon was -5.57% (active); with HT29 colon it was -28.9% (active); in the assay with SNB-75 CNS, 68.7%; in the assay on SNB-19 CNS, 11.3%; in the assay with U251 CNS it was -65.5% (active); in the assay with PC-3 prostate, -42.5% (active). Further, the growth in the assay on SK-MEL-5 melanoma was -90.7% (active); in the assay with UACC-62 melanoma it was -12.1% (active); with LOX IMVI melanoma, -88.2% (active); in the assay on SK-MEL-28 melanoma it was -28.6% (active); in the assay on SK-MEL-2 melanoma it was -20.9% (active); in the assay on EKVX NSCLC, -17.7% (active). The growth was -6.43% (active) with SN12C renal; -93% (active) in the assay with UO-31 renal; -33.6% (active) in the assay on TK-10 renal; -84.8% (active) in the assay with ACHN renal; 16% in the assay on CAKI-1 renal; -5.64% (active) with CCRF-CEM leukemia. Also, the growth with MOLT-4 leukemia is -0.696% (active).

Consider `CCCCCCCCCN1C(=O)/C(=c2\sc3n(c2=O)C2C(NN=3)N(CC)C(=O)N2CC)c2ccccc21` (stereo not drawn), for which the growth is 73% with HCT-15 colon; 7.96% (active) with HT29 colon; -14.4% (active) with SNB-75 CNS; 39.7% in the assay on SNB-19 CNS; 25.1% in the assay with U251 CNS; 34.3% in the assay on PC-3 prostate. For the same compound, the growth in the assay with SK-MEL-5 melanoma was 72.9%; in the assay on UACC-62 melanoma it was 23.7%; with LOX IMVI melanoma, 19.4%; with SK-MEL-28 melanoma, 41.3%; in the assay on SK-MEL-2 melanoma, 76.2%; in the assay on EKVX NSCLC, 69.1%. The growth in the assay on SN12C renal is 66.3%; in the assay with UO-31 renal, 53.4%; with TK-10 renal, 71.1%; in the assay with ACHN renal, 59%; in the assay on CAKI-1 renal, 34.8%; with A498 renal, 18.8%. Moreover, the growth in the assay on MOLT-4 leukemia was 99.7%.

Turning to `ClC1=C(Cl)C(Cl)=C(Cl)C1=Cc1ccc(Cl)cc1Cl`, the growth in the assay on HCT-15 colon was -56.5% (active); in the assay with HT29 colon it was 10.1%; in the assay with SNB-75 CNS it was -45.6% (active); in the assay on SNB-19 CNS it was -6.26% (active); in the assay on U251 CNS it was -75.1% (active); with PC-3 prostate, -16.5% (active). The growth in the assay on SK-MEL-5 melanoma was -88.1% (active); in the assay on UACC-62 melanoma, -29% (active); in the assay with LOX IMVI melanoma it was -95% (active); in the assay with SK-MEL-28 melanoma, -28.5% (active); in the assay with SK-MEL-2 melanoma, -2.84% (active); in the assay with EKVX NSCLC, -19.8% (active). Further, the growth is -31.1% (active) in the assay on SN12C renal; -81.8% (active) in the assay with UO-31 renal; -5.11% (active) in the assay with TK-10 renal; -75.7% (active) in the assay on ACHN renal; -41.2% (active) with CAKI-1 renal; -89.6% (active) with A498 renal. The growth is 3.34% (active) in the assay on CCRF-CEM leukemia and 4.59% (active) in the assay on MOLT-4 leukemia.
